Test results: the supplement of paper PMC10849652
About 7,900 targets were measured; listed, in parts, are those with a hit and a random draw of the rest. About 0.6% of all pairs of compound and target were hits.

What was measured:
Assay in all cases: log2 fold change, soluble protein after heating vs DMSO (PISA); higher = thermal stabilisation; K562 cells, 10 uM, 30 min; active = over 0.2 and 3.5 SD of the protein, either way, in both replicates (recomputed)
[1] = compound: CC[C@@H]1C(=O)N(C)c2cnc(Nc3ccc(C(=O)NC4CCN(C)CC4)cc3OC)nc2N1C1CCCC1
Method in brief: (§1)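 Soluble protein was quantified by TMTpro 16plex LC-MS/MS after channel sums were equalised. It was obtained as the supernatant after 21,000xg for 90 min from pooled aliquots of K562 cells (2×10^6 cells/mL, 10 μM compound, 30 min) heated for 3 min across 48°C-58°C and extracted in PBS with 0.5% NP-40 at 4°C. Thermal stability values are relative to control samples and come from duplicates. They are given as log2 fold changes.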

volasertib = compound: CC[C@@H]1C(=O)N(C)c2cnc(Nc3ccc(C(=O)N[C@H]4CC[C@H](N5CCN(CC6CC6)CC5)CC4)cc3OC)nc2N1C(C)C [volasertib]
Method in brief: as §1

[2] = compound: CC[C@H](C)N1C=C(C2=C(C=C(C=C21)C3=CN=C(C=C3)N4CCNCC4)C(=O)NCC5=C(C=C(NC5=O)C)C)C
Method in brief: as §1

epoxomicin = compound: CC[C@H](C)[C@@H](C(=O)N[C@@H]([C@@H](C)O)C(=O)N[C@@H](CC(C)C)C(=O)[C@]1(CO1)C)NC(=O)[C@H]([C@@H](C)CC)N(C)C(=O)C [epoxomicin]
Method in brief: as §1

[3] = compound: CCn1c(C(=O)N(C2CC2)C2CC2)cc2c3c(ncn3C)c(Nc3cc(C)n(C)n3)nc21
Method in brief: as §1

[4] = compound: CCn1cc(-c2ccnc3[nH]c(-c4cccc(CN(C)C)c4)cc23)c(-c2ccc(NC(=O)N(C)C)cc2)n1
Method in brief: as §1

[5] = compound: CN(C)CC(=O)Nc1ccc2[nH]c(=O)c3ccccc3c2c1
Method in brief: as §1

rosiglitazone = compound: CN(CCOC1=CC=C(C=C1)C[C@H]2C(=O)NC(=O)S2)C3=CC=CC=N3 (racemic) [rosiglitazone]
Method in brief: as §1

[6] = compound: CN1C2=C(C3=C1C(=O)N(N=C3)CC4=CC(=CC=C4)N)SC(=C2)S(=O)C
Method in brief: as §1

[7] = compound: CN1CCC(CNc2ccc3ncc(-c4cccc(OC(F)(F)F)c4)n3n2)CC1
Method in brief: as §1

saracatinib = compound: CN1CCN(CCOc2cc(OC3CCOCC3)c3c(Nc4c(Cl)ccc5c4OCO5)ncnc3c2)CC1 [saracatinib]
Method in brief: as §1

sotrastaurin = compound: CN1CCN(c2nc(C3=C(c4c[nH]c5ccccc45)C(=O)NC3=O)c3ccccc3n2)CC1 [sotrastaurin]
Method in brief: as §1

alvocidib = compound: CN1CC[C@H](c2c(O)cc(O)c3c(=O)cc(-c4ccccc4Cl)oc23)[C@H](O)C1 [alvocidib]
Method in brief: as §1

Tubastatin A = compound: CN1CCc2c(c3ccccc3n2Cc2ccc(C(=O)NO)cc2)C1 [Tubastatin A]
Method in brief: as §1

[8] = compound: CNC(=O)C1=CC=CC=C1NC2=NC(=NC=C2Cl)NC3=C(C=C(C=C3)N4CCOCC4)OC
Method in brief: as §1

defactinib = compound: CNC(=O)c1ccc(Nc2ncc(C(F)(F)F)c(NCc3nccnc3N(C)S(C)(=O)=O)n2)cc1 [defactinib]
Method in brief: as §1

rucaparib = compound: CNCc1ccc(-c2[nH]c3cc(F)cc4c3c2CCNC4=O)cc1 [rucaparib]
Method in brief: as §1

[9] = compound: CNc1nc(-c2ccc3c(N)n[nH]c3c2)cc(N2C[C@@H](C(=O)NC3CCCCC3)CC[C@H]2C)n1
Method in brief: as §1

encorafenib = compound: COC(=O)N[C@@H](C)CNc1nccc(-c2cn(C(C)C)nc2-c2cc(Cl)cc(NS(C)(=O)=O)c2F)n1 [encorafenib]
Method in brief: as §1

[10] = compound: COC(=O)[C@H](CCSC)NC(=O)C1=C(C=C(C=C1)NC[C@H](CS)N)C2=CC=CC=C2
Method in brief: as §1

Measured: log2 fold change

BCL9L (UniProt Q86UU0)
UniProt Q86UU0, sequence (Q86UU0 whole entry, looked up): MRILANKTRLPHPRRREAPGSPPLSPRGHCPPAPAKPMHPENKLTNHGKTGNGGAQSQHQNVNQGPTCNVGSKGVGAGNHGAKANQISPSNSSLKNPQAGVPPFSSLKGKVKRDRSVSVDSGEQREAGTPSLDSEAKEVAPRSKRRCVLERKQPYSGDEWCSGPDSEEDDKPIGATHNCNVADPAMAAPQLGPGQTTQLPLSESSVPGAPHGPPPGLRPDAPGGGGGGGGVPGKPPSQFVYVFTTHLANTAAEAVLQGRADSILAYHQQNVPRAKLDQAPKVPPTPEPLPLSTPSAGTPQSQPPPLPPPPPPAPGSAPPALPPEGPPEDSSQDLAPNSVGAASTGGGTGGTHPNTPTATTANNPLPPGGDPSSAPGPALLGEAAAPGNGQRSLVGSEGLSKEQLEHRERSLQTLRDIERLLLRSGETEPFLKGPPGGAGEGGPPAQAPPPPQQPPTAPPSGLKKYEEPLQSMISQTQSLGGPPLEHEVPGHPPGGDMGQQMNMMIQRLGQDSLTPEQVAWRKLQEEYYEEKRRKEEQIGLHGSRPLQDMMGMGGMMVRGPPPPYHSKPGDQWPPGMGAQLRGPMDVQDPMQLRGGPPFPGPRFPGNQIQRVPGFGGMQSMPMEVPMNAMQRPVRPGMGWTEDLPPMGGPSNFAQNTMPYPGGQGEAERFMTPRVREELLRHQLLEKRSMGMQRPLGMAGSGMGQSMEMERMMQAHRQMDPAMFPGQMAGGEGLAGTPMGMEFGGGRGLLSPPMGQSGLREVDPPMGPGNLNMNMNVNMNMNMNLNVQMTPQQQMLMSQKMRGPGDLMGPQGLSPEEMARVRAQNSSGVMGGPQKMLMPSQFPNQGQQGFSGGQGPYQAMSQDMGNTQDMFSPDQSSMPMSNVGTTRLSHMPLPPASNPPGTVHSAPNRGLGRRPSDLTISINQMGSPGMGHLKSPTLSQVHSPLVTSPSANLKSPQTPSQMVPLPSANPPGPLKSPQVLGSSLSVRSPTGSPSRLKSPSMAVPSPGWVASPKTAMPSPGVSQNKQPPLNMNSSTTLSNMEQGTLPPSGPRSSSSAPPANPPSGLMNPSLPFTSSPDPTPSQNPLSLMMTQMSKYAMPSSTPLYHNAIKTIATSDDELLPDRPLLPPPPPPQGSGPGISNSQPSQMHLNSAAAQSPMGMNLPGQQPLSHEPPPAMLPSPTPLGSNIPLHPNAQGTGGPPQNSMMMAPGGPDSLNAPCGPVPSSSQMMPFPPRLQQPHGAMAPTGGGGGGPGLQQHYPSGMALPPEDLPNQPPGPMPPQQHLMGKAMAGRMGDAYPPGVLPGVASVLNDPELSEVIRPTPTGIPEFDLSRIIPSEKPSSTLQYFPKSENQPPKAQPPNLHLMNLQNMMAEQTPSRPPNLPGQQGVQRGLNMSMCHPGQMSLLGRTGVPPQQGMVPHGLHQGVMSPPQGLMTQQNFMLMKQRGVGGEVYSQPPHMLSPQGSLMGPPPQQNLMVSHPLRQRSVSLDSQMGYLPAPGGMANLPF
inactive: [1] 0 | volasertib 0.036 | [2] 0.044 | epoxomicin 0.038 | [3] 0.04 | [4] -0.024 | [5] -0.003 | rosiglitazone 0.088 | [6] -0.023 | [7] -0.019 | saracatinib -0.042 | sotrastaurin 0.042 | alvocidib -0.012 | Tubastatin A 0.053 | [8] -0.017 | defactinib -0.014 | rucaparib 0.026 | [9] -0.092 | encorafenib -0.033 | [10] 0.069

BRK1 isoform 2 (UniProt Q8WUW1)
inactive: [1] 0.074 | volasertib -0.021 | [2] -0.02 | [3] 0.021 | [4] -0.009 | [5] 0.031 | rosiglitazone 0.011 | [6] -0.053 | [7] 0.137 | saracatinib 0.036 | sotrastaurin 0.007 | alvocidib -0.027 | Tubastatin A 0.037 | [8] -0.011 | defactinib -0.074 | rucaparib -0.05 | [9] -0.03 | encorafenib -0.063 | [10] -0.018
active: epoxomicin 0.497

AP2A2 isoform 2 (UniProt O94973)
inactive: [1] 0.026 | volasertib -0.021 | [2] 0 | epoxomicin 0.048 | [3] 0.01 | [4] -0.012 | [5] 0 | rosiglitazone 0.012 | [6] 0.008 | [7] 0.089 | saracatinib 0.006 | sotrastaurin -0.028 | alvocidib 0.052 | Tubastatin A 0.022 | [8] 0.022 | defactinib -0.006 | rucaparib 0.077 | [9] -0.053 | encorafenib -0.002 | [10] -0.008

ARFIP1 (UniProt P53367)
UniProt P53367, sequence (P53367 whole entry, looked up): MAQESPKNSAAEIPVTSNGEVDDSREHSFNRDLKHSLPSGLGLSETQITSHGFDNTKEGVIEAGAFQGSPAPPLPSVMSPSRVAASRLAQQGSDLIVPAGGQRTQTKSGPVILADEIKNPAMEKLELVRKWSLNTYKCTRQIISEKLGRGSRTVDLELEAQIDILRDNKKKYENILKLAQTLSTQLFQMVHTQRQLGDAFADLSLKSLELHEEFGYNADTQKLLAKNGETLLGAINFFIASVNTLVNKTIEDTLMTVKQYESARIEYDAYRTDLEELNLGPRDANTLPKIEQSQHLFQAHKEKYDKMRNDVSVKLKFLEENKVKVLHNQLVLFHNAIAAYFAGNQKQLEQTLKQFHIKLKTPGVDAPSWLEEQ
active: [8] -0.351
inactive: [1] -0.008 | volasertib -0.184 | [2] 0.113 | epoxomicin -0.003 | [3] -0.101 | [4] 0.083 | [5] -0.011 | rosiglitazone 0.856 | [6] -0.053 | [7] -0.421 | saracatinib 0.043 | sotrastaurin -0.037 | alvocidib -0.031 | Tubastatin A 0.047 | defactinib -0.08 | rucaparib -0.086 | [9] 0.075 | encorafenib -0.01 | [10] 0.163

ADD1 isoform 3 (UniProt P35611)
UniProt P35611, sequence (P35611 whole entry, looked up): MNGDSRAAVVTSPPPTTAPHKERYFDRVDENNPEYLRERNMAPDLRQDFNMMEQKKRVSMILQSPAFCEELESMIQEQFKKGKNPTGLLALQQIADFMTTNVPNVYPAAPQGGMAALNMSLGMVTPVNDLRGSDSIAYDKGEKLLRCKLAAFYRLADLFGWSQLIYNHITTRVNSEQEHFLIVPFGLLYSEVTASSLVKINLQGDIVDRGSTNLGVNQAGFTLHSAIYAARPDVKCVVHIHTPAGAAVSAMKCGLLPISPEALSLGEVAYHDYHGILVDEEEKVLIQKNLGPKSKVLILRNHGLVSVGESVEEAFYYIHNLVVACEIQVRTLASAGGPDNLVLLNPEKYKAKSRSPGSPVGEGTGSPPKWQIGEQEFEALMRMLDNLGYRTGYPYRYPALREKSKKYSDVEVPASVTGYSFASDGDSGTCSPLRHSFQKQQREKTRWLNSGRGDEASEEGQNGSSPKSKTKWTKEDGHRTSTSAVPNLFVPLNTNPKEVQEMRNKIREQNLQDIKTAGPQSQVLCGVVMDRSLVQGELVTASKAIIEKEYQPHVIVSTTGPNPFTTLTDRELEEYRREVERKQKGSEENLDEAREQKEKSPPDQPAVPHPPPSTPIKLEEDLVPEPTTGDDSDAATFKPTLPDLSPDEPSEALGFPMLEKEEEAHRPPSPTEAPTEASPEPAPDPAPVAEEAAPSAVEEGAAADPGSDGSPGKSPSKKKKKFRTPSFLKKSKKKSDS
inactive: [1] 0.077 | volasertib 0.015 | [2] -0.015 | epoxomicin -0.012 | [3] -0.007 | [4] 0.011 | [5] -0.039 | rosiglitazone -0.004 | [6] -0.055 | [7] 0.053 | saracatinib 0.095 | sotrastaurin -0.031 | alvocidib -0.088 | Tubastatin A -0.002 | [8] 0.008 | defactinib -0.039 | rucaparib -0.018 | [9] 0 | encorafenib -0.024 | [10] 0.031

AP2M1 (UniProt Q96CW1)
UniProt Q96CW1, sequence (Q96CW1 whole entry, looked up): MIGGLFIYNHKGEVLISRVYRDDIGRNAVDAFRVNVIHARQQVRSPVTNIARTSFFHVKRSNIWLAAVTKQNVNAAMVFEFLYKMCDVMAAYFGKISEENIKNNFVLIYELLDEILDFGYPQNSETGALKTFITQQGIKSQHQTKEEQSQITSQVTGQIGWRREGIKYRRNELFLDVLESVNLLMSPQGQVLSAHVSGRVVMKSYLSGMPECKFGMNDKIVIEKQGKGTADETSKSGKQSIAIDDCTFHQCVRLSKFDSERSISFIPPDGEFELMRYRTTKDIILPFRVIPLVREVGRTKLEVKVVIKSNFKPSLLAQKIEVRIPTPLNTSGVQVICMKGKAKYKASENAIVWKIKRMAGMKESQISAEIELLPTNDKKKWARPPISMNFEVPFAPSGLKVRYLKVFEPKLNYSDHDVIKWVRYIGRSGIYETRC
inactive: [1] 0.072 | volasertib -0.041 | [2] 0 | epoxomicin 0.002 | [3] 0.013 | [4] -0.006 | [5] -0.046 | rosiglitazone -0.018 | [6] 0.023 | [7] 0.006 | saracatinib 0.032 | sotrastaurin 0.008 | alvocidib 0.017 | Tubastatin A 0.002 | [8] 0.005 | defactinib 0.016 | rucaparib 0.026 | [9] 0.001 | encorafenib 0.008 | [10] -0.014

ARL6IP6 (UniProt Q8N6S5)
UniProt Q8N6S5, sequence (Q8N6S5 whole entry, looked up): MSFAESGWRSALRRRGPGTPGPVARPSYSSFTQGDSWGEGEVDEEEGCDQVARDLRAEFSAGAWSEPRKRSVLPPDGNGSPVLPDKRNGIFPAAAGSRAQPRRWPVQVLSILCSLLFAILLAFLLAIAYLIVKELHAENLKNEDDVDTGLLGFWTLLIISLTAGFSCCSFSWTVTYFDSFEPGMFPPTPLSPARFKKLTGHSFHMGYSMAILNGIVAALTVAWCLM
inactive: [1] 0.154 | volasertib -0.007 | [2] -0.043 | epoxomicin -0.086 | [3] -0.074 | [4] 0.004 | [5] 0.004 | rosiglitazone 0.005 | [6] 0.029 | [7] 0.01 | saracatinib 0.192 | sotrastaurin 0.005 | alvocidib -0.082 | Tubastatin A -0.014 | [8] -0.099 | defactinib -0.053 | rucaparib 0.009 | [9] 0.004 | encorafenib 0.015 | [10] -0.035

ACACB (UniProt O00763)
inactive: [1] -0.006 | volasertib -0.468 | [2] 0.083 | epoxomicin -0.1 | [3] -0.194 | [4] 0.086 | [5] 0.061 | rosiglitazone 0.167 | [6] 0.308 | [7] 0.104 | saracatinib -0.166 | sotrastaurin -0.383 | alvocidib 0.033 | Tubastatin A 0.087 | [8] -0.083 | defactinib 0.016 | rucaparib 0.291 | [9] 0.228 | encorafenib 0.089 | [10] -0.137

ARPP19 (UniProt P56211)
inactive: [1] 0.013 | volasertib 0.016 | [2] -0.01 | epoxomicin 0.041 | [3] 0.029 | [4] -0.052 | [5] 0.032 | rosiglitazone 0.001 | [6] 0.069 | [7] -0.041 | saracatinib -0.002 | sotrastaurin 0.01 | alvocidib 0.032 | Tubastatin A -0.047 | [8] -0.015 | defactinib -0.089 | rucaparib -0.05 | [9] -0.056 | encorafenib -0.016 | [10] 0.002

AAR2 (UniProt Q9Y312)
inactive: [1] -0.032 | volasertib -0.016 | [2] -0.03 | epoxomicin 0.037 | [3] -0.038 | [4] 0.106 | [5] -0.001 | rosiglitazone 0 | [6] -0.087 | [7] -0.096 | saracatinib 0.06 | sotrastaurin -0.017 | alvocidib -0.026 | Tubastatin A -0.027 | [8] -0.049 | defactinib 0.063 | rucaparib 0.17 | [9] -0.069 | encorafenib -0.029 | [10] -0.015

AIP (UniProt O00170)
inactive: [1] -0.115 | [2] 0.054 | epoxomicin 0.172 | [3] -0.006 | [4] -0.051 | [5] 0.057 | rosiglitazone 0.053 | [6] -0.085 | [7] -0.047 | saracatinib 0.009 | sotrastaurin -0.038 | alvocidib -0.079 | Tubastatin A 0.034 | [8] 0.028 | defactinib -0.068 | rucaparib -0.015 | [9] -0.046 | encorafenib 0.065 | [10] -0.025
active: volasertib -0.372

ASNS (UniProt P08243)
inactive: [1] -0.01 | volasertib 0.015 | [2] 0.008 | epoxomicin 0.021 | [3] 0.008 | [4] -0.051 | [5] -0.008 | rosiglitazone 0.003 | [6] -0.064 | [7] -0.037 | saracatinib 0.041 | sotrastaurin 0.016 | alvocidib -0.013 | Tubastatin A -0.002 | [8] -0.036 | defactinib -0.018 | rucaparib -0.017 | [9] -0.015 | encorafenib -0.009 | [10] -0.001

ALKBH5 (UniProt Q6P6C2)
UniProt Q6P6C2, sequence (Q6P6C2 whole entry, looked up): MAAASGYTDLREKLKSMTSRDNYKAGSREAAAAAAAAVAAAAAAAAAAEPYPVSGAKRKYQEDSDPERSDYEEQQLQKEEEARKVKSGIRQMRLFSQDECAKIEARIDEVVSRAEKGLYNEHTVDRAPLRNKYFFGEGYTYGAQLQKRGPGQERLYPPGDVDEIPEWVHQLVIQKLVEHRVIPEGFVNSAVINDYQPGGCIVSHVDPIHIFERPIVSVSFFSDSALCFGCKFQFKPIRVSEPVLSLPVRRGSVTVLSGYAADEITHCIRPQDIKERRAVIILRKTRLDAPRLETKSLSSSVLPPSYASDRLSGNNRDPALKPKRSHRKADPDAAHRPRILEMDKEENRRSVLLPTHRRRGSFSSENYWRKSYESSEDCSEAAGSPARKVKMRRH
inactive: [1] 0.08 | volasertib 0.109 | [2] 0.01 | epoxomicin -0.033 | [3] -0.112 | [4] -0.058 | [5] -0.058 | rosiglitazone -0.015 | [6] -0.011 | [7] 0.041 | saracatinib -0.006 | sotrastaurin -0.044 | alvocidib 0.092 | Tubastatin A 0.118 | [8] -0.185 | defactinib 0.021 | rucaparib 0.11 | [9] 0.035 | encorafenib -0.048 | [10] 0.003

ARFGAP1 (UniProt Q8N6T3)
UniProt Q8N6T3, sequence (Q8N6T3 whole entry, looked up): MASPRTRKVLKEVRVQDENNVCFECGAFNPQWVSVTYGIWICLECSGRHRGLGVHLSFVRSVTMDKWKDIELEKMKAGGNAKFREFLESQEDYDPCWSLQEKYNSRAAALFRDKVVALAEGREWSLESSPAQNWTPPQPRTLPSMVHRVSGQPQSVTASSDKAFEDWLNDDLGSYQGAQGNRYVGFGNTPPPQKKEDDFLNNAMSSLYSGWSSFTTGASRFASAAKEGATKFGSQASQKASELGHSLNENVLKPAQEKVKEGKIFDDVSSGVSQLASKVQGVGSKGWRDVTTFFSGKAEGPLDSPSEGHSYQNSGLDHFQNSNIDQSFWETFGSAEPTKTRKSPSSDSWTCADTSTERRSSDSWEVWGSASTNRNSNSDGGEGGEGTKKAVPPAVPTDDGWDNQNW
inactive: [1] -0.182 | [2] 0.056 | epoxomicin 0.026 | [3] -0.042 | [4] 0.008 | [5] 0.036 | rosiglitazone -0.003 | [6] -0.016 | [7] 0.068 | saracatinib -0.021 | sotrastaurin -0.086 | alvocidib -0.029 | Tubastatin A 0.034 | [8] 0.068 | defactinib -0.158 | rucaparib -0.048 | [9] -0.087 | encorafenib 0.068 | [10] -0.044
active: volasertib -0.545

ATAD3A isoform 2 (UniProt Q9NVI7)
active: [7] -0.319
inactive: [1] -0.145 | volasertib -0.202 | [2] 0.038 | epoxomicin 0.05 | [3] -0.055 | [4] 0.033 | [5] 0.018 | rosiglitazone 0.007 | [6] 0.177 | saracatinib 0.001 | sotrastaurin -0.053 | alvocidib 0.102 | Tubastatin A 0.04 | [8] -0.139 | defactinib 0.05 | rucaparib 0.252 | [9] -0.017 | encorafenib 0.154 | [10] -0.046

AP2B1 isoform 2 (UniProt P63010)
UniProt P63010, sequence (P63010 whole entry, looked up): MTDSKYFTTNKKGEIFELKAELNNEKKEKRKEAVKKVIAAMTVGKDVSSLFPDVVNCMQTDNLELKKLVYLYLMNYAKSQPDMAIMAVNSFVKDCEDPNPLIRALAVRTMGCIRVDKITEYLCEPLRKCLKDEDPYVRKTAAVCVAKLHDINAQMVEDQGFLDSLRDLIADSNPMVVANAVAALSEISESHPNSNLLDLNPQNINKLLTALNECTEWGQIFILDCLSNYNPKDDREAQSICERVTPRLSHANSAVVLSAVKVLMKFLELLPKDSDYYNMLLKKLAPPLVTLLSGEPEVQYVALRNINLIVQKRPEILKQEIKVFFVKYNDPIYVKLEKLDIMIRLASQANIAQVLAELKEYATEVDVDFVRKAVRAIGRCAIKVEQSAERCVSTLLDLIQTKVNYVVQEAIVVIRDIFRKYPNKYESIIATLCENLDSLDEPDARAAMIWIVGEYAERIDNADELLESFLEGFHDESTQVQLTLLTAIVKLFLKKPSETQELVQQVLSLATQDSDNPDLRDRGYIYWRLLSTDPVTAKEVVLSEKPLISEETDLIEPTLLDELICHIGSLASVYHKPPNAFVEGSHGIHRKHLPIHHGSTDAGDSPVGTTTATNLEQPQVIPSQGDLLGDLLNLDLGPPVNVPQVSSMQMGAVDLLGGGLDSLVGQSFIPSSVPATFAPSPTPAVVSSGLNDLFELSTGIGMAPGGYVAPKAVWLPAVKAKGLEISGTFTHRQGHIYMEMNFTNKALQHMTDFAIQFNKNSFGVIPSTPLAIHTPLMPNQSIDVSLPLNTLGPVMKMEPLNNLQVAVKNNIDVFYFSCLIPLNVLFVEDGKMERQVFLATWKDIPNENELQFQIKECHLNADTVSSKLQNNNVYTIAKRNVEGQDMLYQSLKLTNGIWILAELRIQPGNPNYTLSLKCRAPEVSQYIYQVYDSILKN
inactive: [1] 0.065 | volasertib -0.064 | [2] -0.001 | epoxomicin -0.004 | [3] 0.05 | [4] -0.021 | [5] -0.007 | rosiglitazone -0.018 | [6] -0.016 | [7] 0.045 | saracatinib 0.057 | sotrastaurin -0.003 | alvocidib 0.017 | Tubastatin A 0.001 | [8] 0.022 | defactinib 0.005 | rucaparib 0.043 | [9] -0.011 | encorafenib 0.027 | [10] 0.005
